In PubChem BioAssay (NCATS):
Several values for one entry are separate records, joined by “and”; a condition that tells them apart may be missing. Identical values can stand only once. Records with an inconclusive call do not appear. Activity calls are given as the source filed them. Unless noted, calls come from the whole dose curve; as a rule, active = well fitted curve in the direction sought with a large enough effect; inconclusive = small, poorly fitted or top-dose-only effect, or another doubt; inactive = no such curve, though single readings can be large; an effect the other way counts as inactive or inconclusive.

Legend:
Tov-21-G = assay: Primary qHTS to identify gynecologic anti-cancer compounds using libraries of approved drugs and bioactive compounds (AID 1345084); conditions: Gynecologic cancer cell panel viability, ATPlite luminescence, 48 h; series mostly up to 57.5 µM; note: nearly all actives have a fitted effect of over 55% in size; note: potency is the fitted concentration of half-maximal effect
Summary of the method: (§1)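 ATP-based viability (ATPlite), 1,000 cells/well, 16 h pre-incubation, 48 h compound at 37 C, 5% CO2, 15 min RT before read.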

Tov112D = assay: as above; conditions: Gynecologic cancer cell panel viability, ATPlite luminescence, 48 h; series mostly up to 57.5 µM
Summary of the method: as §1

[1] = Drug repurposing screens with cells derived from glioblastoma tumor samples (AID 1345199); conditions: GBM patient neurospheres viability, ATP luminescence, 48 h; note: nearly all actives have a fitted effect of over 40% in size; note: potency is the fitted concentration of half-maximal effect; for activity, negative = cell killing: % is set by controls: 0 for no effect and ±100 for the full control effect
Summary of the method: (§2)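 Primary testing used CD133+ neurospheres from four GBM patients, seven concentrations, 48 h exposure and ATP-based viability; confirmation added three slower-growing patient lines.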

[2] = qHTS assay to identify inhibitors of the type 1 interferon - major histocompatibility complex class I in skeletal muscle: Counter screen cell viability and HiBit confirmation (AID 1347412); conditions: iHSKM muscle cells + IFN-b, HiBiT or CellTiter-Glo, 24 h; note: potency is the fitted concentration of half-maximal effect; nearly all actives have a fitted effect of over 60% in size
Summary of the method: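 HLA-B*08:01–HiBiT knock-in immortalized human myoblasts (C25cl48) stimulated with 4.0 ng/ml human IFN-beta and dosed with compound in a 12-point 1:3 titration (top final 46 uM). After 24 hrs at 37 C, HiBiT lytic luminescence or CellTiter Glo ATP read out.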

astro = assay: Drug repurposing screens with cells derived from glioblastoma tumor samples (AID 1345199); conditions: viability, ATP luminescence, 48 h; series mostly up to 45.9 µM; note: nearly all actives have a fitted effect of over 40% in size; note: potency is the fitted concentration of half-maximal effect; for activity, negative = cell killing: % is set by controls: 0 for no effect and ±100 for the full control effect
Summary of the method: as §2

[3] = target: Nuclear receptor subfamily 1 group I member 2 (Rattus norvegicus) (UniProt Q9R1A7); assay: qHTS assay for small molecule activators of the rat pregnane X receptor (rPXR) signaling pathway (AID 651751; call rule not given here; note: 0% is about no effect); conditions: rPXR reporter cells, luciferase (One-Glo), 24 h
Chain of Nuclear receptor subfamily 1 group I member 2 (Rattus norvegicus) (Q9R1A7 whole entry, looked up): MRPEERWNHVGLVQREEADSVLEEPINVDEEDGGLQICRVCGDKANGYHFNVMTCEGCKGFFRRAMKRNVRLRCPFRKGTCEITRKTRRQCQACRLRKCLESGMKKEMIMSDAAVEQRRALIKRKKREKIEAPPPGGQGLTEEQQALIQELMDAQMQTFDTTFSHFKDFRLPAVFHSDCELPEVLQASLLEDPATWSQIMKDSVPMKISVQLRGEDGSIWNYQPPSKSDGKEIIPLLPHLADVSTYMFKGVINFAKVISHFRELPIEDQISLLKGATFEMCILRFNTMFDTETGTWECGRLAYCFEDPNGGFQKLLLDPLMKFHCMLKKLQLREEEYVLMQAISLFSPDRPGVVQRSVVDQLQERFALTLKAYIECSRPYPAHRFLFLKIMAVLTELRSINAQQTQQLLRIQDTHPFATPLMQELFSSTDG

[4] = qHTS assay for small molecule activators of the human pregnane X receptor (PXR) signaling pathway (AID 720659; call rule not given here; note: 0% is about no effect); conditions: DPX-2 HepG2 CYP3A4-luciferase, 24 h; series mostly up to 92.3 µM
[5] = at 46.1 µM (top of the series), tumour line C
[6] = at 45.9 µM (top of the series), tumour line B
[7] = at 45.9 µM (top of the series), tumour line D
[8] = at 46 µM (top of the series), tumour line A
[9] = at 20 µM (top of the series), tumour line C
[10] = at 21.2 µM (top of the series), tumour line B
[11] = at 21.2 µM (top of the series), tumour line D

With `O=C(O)Cc1ccc2c(c1)C(=O)c1ccccc1CO2` as the molecule, how does the Potency (Tov-21-G) read?
The Potency was “inactive”.

What about the Potency (Tov112D) of the same molecule?
The Potency was “inactive”.

With `CCCCCCOc1ccccc1C(N)=O` as the molecule, how does the Potency (Tov-21-G) read?
The Potency was “inactive”.

And the Potency (Tov112D)?
Its Potency is “inactive”.

What about the activity, negative = cell killing [1, 5] of the same molecule?
Its activity, negative = cell killing is -6.65% (inactive).

What about the Potency ([1]; tumour line A) of the same molecule?
The Potency was 14.1 µM (active).

Which Potency (Tov-21-G) does the source give for `CC(N)C(=O)OC(C)(C)Cc1ccc(Cl)cc1` (stereo not given) here?
Its Potency is “inactive”.

What about the Potency (Tov112D) of the same molecule?
The Potency was “inactive”.

And the activity, negative = cell killing [1, 6]?
The activity, negative = cell killing was -21.1% (inactive).

And the activity, negative = cell killing [1, 7]?
The activity, negative = cell killing was -21.2% (inactive).

What about the Potency ([1]; tumour line A) of the same molecule?
Its Potency is 20 µM (active).

For `Nc1ccc(C(=O)O)c(O)c1`, which Potency (Tov-21-G) is on record?
Its Potency is “inactive”.

What about the Potency (Tov112D) of the same molecule?
Its Potency is “inactive”.

And the activity, negative = cell killing [1, 6]?
Its activity, negative = cell killing is -5.49% (inactive).

And the activity, negative = cell killing [1, 7]?
Its activity, negative = cell killing is 3.71% (inactive).

What about the activity, negative = cell killing [1, 8] of the same molecule?
Its activity, negative = cell killing is -9.87% (inactive).

What about the activity, negative = cell killing [1, 5] of the same molecule?
Its activity, negative = cell killing is -6.08% (inactive).

For `Cc1c(Nc2ncccc2C(=O)O)cccc1C(F)(F)F`, which Potency (Tov-21-G) is on record?
The Potency was “inactive”.

And the Potency (Tov112D)?
Its Potency is “inactive”.

And the activity, negative = cell killing [1, 9]?
Its activity, negative = cell killing is -8.1% (inactive).

And the activity, negative = cell killing [1, 10]?
Its activity, negative = cell killing is -18.2% (inactive).

What about the activity, negative = cell killing [1, 11] of the same molecule?
The activity, negative = cell killing was -22.5% (inactive).

With `[O-][n+]1ccccc1SSc1cccc[n+]1[O-]` as the molecule, how does the Potency (Tov-21-G) read?
Its Potency is 1.41 µM (active).

And the Potency (Tov112D)?
The Potency was 2.82 µM (active).

And the activity, negative = cell killing [1, 5]?
Its activity, negative = cell killing is -16.3% (inactive).

What about the Potency ([1]; tumour line A) of the same molecule?
Its Potency is 7.08 µM (active).

What about the Potency ([1]; tumour line B) of the same molecule?
Its Potency is 15.8 µM (active).

What about the Potency ([1]; tumour line D) of the same molecule?
Its Potency is 7.08 µM (active).

What about the Potency ([2]; HiBiT) of the same molecule?
The Potency was 0.496 µM (active).

What about the Potency ([2]; Viability) of the same molecule?
Its Potency is 0.991 µM (active).

For `Nc1c(CC(=O)O)cccc1C(=O)c1ccc(Br)cc1`, which Potency (Tov-21-G) is on record?
The Potency was “inactive”.

What about the Potency (Tov112D) of the same molecule?
The Potency was “inactive”.

And the activity, negative = cell killing [1, 6]?
Its activity, negative = cell killing is -6.17% (inactive).

And the activity, negative = cell killing [1, 7]?
Its activity, negative = cell killing is -6.69% (inactive).

And the activity, negative = cell killing [1, 8]?
Its activity, negative = cell killing is -19.8% (inactive).

And the activity, negative = cell killing [1, 5]?
The activity, negative = cell killing was 10.2% (inactive).

Which Potency (Tov-21-G) does the source give for `CC(C(=O)O)c1ccc(C(=O)c2ccccc2)s1` (stereo not given) here?
The Potency was “inactive”.

What about the Potency (Tov112D) of the same molecule?
The Potency was “inactive”.

And the activity, negative = cell killing [1, 9]?
The activity, negative = cell killing was -11.8% (inactive).

What about the activity, negative = cell killing [1, 10] of the same molecule?
The activity, negative = cell killing was -9.92% (inactive).

What about the activity, negative = cell killing [1, 11] of the same molecule?
The activity, negative = cell killing was 4.8% (inactive).

For `c1ccc2sc(SSc3nc4ccccc4s3)nc2c1`, which Potency (Tov-21-G) is on record?
Its Potency is “inactive”.

And the Potency (Tov112D)?
Its Potency is “inactive”.

What about the activity, negative = cell killing [1, 6] of the same molecule?
The activity, negative = cell killing was -16.9% (inactive).

What about the activity, negative = cell killing [1, 7] of the same molecule?
The activity, negative = cell killing was -20.4% (inactive).

And the activity, negative = cell killing [1, 8]?
The activity, negative = cell killing was -26.6% (inactive).

And the activity, negative = cell killing [1, 5]?
Its activity, negative = cell killing is -28% (inactive).

What about the Potency (astro) of the same molecule?
The Potency was “inactive”.

What about the max response [3] of the same molecule?
The max response was -2.5% (inactive) and 11.1% (inactive).

What about the outcome [4] of the same molecule?
Its outcome is “inactive”.
